# Most compounds without a hit are left out; they make up all but 0.9% or so of the library.
# Tat export inh – inhibitors of E. coli Tat protein transport. E. coli MC4100 TorA-mCherry Tat export, fluorescence. AID 488895. 340,000 compounds, 0.036% hits. inhibition, % at 10 µM;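 active = mean replicate inhibition at least 50% and at least half of replicates individually reaching 50%; inconclusive = only one of the two criteria met; inactive = neither criterion met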;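 also: exported cargo escapes ClpAP degradation while cytoplasmic cargo is degraded and loses fluorescence; 0% = median of neutral control wells and 100% = median of NaSCN control wells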
# E coli growth-1 – counter-screen for AddAB inhibitors: E. coli growth inhibition; 330,000 compounds, 0.27% hits; inhibition, % at 11.9 µM; E. coli V3065 growth, OD600 absorbance, 18 h;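 active = inhibition above the campaign's mean inhibition across all tested compounds plus 3 SD, cut at about 9.9% in these data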;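 also: uninfected addAB+ strain grown without phage in ampicillin broth; 0% = DMSO wells and 100% = ciprofloxacin 0.95 µg/ml wells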
# AddAB inh – less growth of phage-infected E. coli with AddAB | E. coli expressing H. pylori AddAB, absorbance growth | inhibition, % at 11.9 µM | 330,000 compounds, 0.29% hits | AID 435030; in the data active = inhibition above about 12%;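 also: 0% = vehicle wells of infected cells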
# E coli growth-2 – inhibitors of Escherichia coli growth; OD600, 23 h; active compounds read low; OD600 absorbance (no concentration beside the values); 330,000 compounds, 0.21% hits;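 active = OD600 absorbance below the run mean of sample wells minus 3.6 SD, in any replicate, cut at about 0.56 in these data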
# Calb FLC – affects C. albicans growth with fluconazole | C. albicans CaCi-2 (fluconazole-resistant clinical isolate) + fluconazole, Alamar Blue growth, 48 h | growth inhibition, % (test concentration not listed) | 300,000 compounds, 0.57% hits | AID 1979;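 active = growth inhibition above about 58% in most replicates, limit read from the data, passing the limit was not always enough; inconclusive = exactly half the replicates above a set limit; inactive = most replicates below a set limit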;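 also: all wells also contain fluconazole at 8 µg/ml as a sub-toxic cotreatment; 0% = median of DMSO wells and 100% = median of geldanamycin control wells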
# phage Ecoli inh – E. coli growth loss with phage present; inhibition, % at 11.9 µM; growth absorbance; 360,000 compounds, 0.26% hits; AID 651602; in the data active = inhibition above about 11%
# AddAB confirm – confirmation screen: growth loss of phage-infected E. coli expressing H. pylori AddAB; shares compounds with AddAB inh; E. coli V3065 expressing H. pylori AddAB, T4 phage, OD; T4 phage with gene 2 nonsense mutations; inhibition, % at 11.9 µM; 880 compounds, 64% hits; AID 488942;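 active = mean inhibition above a set limit taken from the earlier primary screen, cut at about 13% in these data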;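 also: higher means less bacterial growth since AddAB block lets phage replicate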
# RecBCD counter – counter-screen: growth loss of RecBCD+ E. coli with mutant T4 phage; shares compounds with AddAB inh; E. coli V66 + mutant T4 phage, OD growth; inhibition, % at 11.9 µM; 880 compounds, 73% hits; AID 488955;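 active = mean inhibition above the mean of solvent-only control wells plus 3 SD, cut at about 4% in these data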;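 also: optical density read after an 18 h incubation at 37 °C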
# bact viab count – reduces bacterial viability, AddAB inhibitor counter-screen; shares compounds with AddAB inh; absorbance (AddAB counterscreen); inhibition, % at 11.9 µM; 880 compounds, 35% hits; in the data active = inhibition above about 25%
# Starred values were filed as active, the others as inactive; u = inconclusive; x = no result given.
SMILES,Tat export inh,E coli growth-1,AddAB inh,E coli growth-2,Calb FLC,phage Ecoli inh,AddAB confirm,RecBCD counter,bact viab count
COc1ccc(OCC(O)CNc2ccc(Br)cc2)cc1 (stereo not drawn),-45,9,12*,0.58,7,11,13*,9.3*,10
CCCOc1ccc(S(=O)(=O)n2cc(F)c(=O)[nH]c2=O)cc1,2,6,13*,0.69,1,3,11,1,5
COc1ccc(OC)c(C=NN(CCC#N)C2=NS(=O)(=O)c3ccccc32)c1,x,x,x,0.64,x,x,x,x,x
CCOC(=O)c1cn(CC)c2cc(N3CCOCC3)c(F)cc2c1=O,6,53*,58*,0.54*,-3,7,70*,-1,15
CCOC(=O)N/N=C\c1ccc([N+](=O)[O-])o1,u,26*,31*,x,22,6,98*,13*,29*
O=C(COc1ccc(Cl)cc1[N+](=O)[O-])NC1CCCCC1,3,20*,35*,0.72,-7,3,-3,2,-3
O=C(CNc1cccc2ccccc12)N/N=C/c1ccc([N+](=O)[O-])o1,-21,3,14*,x,37,3,35*,3,6
CC1(C)OC(=O)C(=NNc2ccc(O)cc2)C(=O)O1,22,5,16*,0.69,x,2,17*,3,5
COc1cc(OC)c(OC)cc1C=NNC(=S)NCC1CCCO1 (stereo not drawn),x,x,x,0.74,x,x,x,x,x
COC(=O)c1ccc(C=NNC(=O)C(=O)NCc2ccccc2)cc1,x,x,x,0.72,x,x,x,x,x
CC1CCCCN1Cc1nc2c(c(=O)n(C)c(=O)n2C)n1Cc1c(F)cccc1Cl (stereo not drawn),0,25*,35*,0.72,x,x,-5,-1,-3
CC(=O)c1cccc(NC(=O)CCNS(=O)(=O)c2cccc3nonc23)c1,-17,7,13*,0.68,u,5,6,4.5*,5
Cc1cc(C=NNC(=O)c2ccsc2)c(C)n1-c1cnccn1,x,x,x,0.66,x,x,x,x,x
COc1cc2c(cc1OC)-c1nnc(C)n1C1(CCCC1)C2,5,11*,24*,0.72,3,3,2,1,1
O=C(Oc1ccc2c3c(c(=O)oc2c1)CCCC3)c1cccs1,-2,1,1,0.69,15,7,x,x,x
Nc1nnc(N)c2ccccc12,-6,1,1,0.64,0,2,x,x,x
O=C1C2C3C=CC(C4CC34)C2C(=O)N1/N=C/c1ccc([N+](=O)[O-])o1 (stereo not drawn),-4,3,7,x,0,7,x,x,x
CCOC(=O)N1CCC(N2C(=O)c3ccccc3C2Nc2cc(C)cc(C)c2)CC1 (stereo not drawn),2,0,4,0.71,2,1,x,x,x
O=[N+]([O-])c1cc2cccnc2c2ncccc12,x,7,8,0.59,12,5,x,x,x
COc1cc(C=CC(=O)O)ccc1S(=O)(=O)N1CCCc2ccccc21,x,x,x,0.7,x,x,x,x,x
O=C(CCN1CCN(c2ccccc2)CC1)N/N=C/c1ccc([N+](=O)[O-])o1,7,7,26*,x,-2,7,78*,4,7
C/C(=N\Nc1nc2ccccc2[nH]1)c1ccccn1,-8,27*,27*,x,-1,27*,25*,14*,9
COc1ccc(C(=O)NN=Cc2ccccc2OC(=O)c2ccccc2)cc1,x,x,x,0.68,x,x,x,x,x
COc1ccccc1-[n+]1c(C)cc(/C=C2\Sc3ccccc3N2C)cc1C,-7,19*,23*,0.36*,-9,13*,33*,18*,30*
CC1(C)OC2C(COS(=O)(=O)O)OC(n3cc(Br)c(=O)[nH]c3=O)C2O1 (stereo not drawn),x,x,x,0.65,x,x,x,x,x
SMILES,Tat export inh,E coli growth-1,AddAB inh,E coli growth-2,Calb FLC,phage Ecoli inh,AddAB confirm,RecBCD counter,bact viab count
O=C(Oc1c(Cl)cc(Cl)c2cccnc12)c1ccco1,-30,48*,50*,0.056*,101*,61*,63*,60*,58*
O=C(Cc1n[nH]c(=O)[nH]c1=O)NN=Cc1cccc(O)c1,x,x,x,0.73,x,x,x,x,x
COC(=O)c1ccccc1Sc1c(C=NOCc2ccc(Cl)cc2)c(C(F)(F)F)nn1C,x,x,x,0.72,x,x,x,x,x
O=[N+]([O-])c1ccc(/C=N/NS(=O)(=O)c2ccc(Cl)cc2)o1,5,22*,96*,x,x,8,101*,7.7*,43*
C[C@H]1c2cccc(O)c2C(O)=C2C(=O)[C@]3(O)C(O)=C(C(N)=O)C(=O)[C@@H](N(C)C)C3[C@@H](O)C21 (stereo partly drawn),146*,100*,99*,x,x,101*,99*,98*,100*
C[C@@]12C(=O)N(c3cccc(Cl)c3)C(=O)N1C1c3ccccc3OCC1C2c1ccccc1 (stereo partly drawn),x,x,x,0.74,x,x,x,x,x
CCC(=O)N(C1=C(NC)C(=O)c2ccccc2C1=O)C(C)C,-7,-2,1,0.69,18,4,x,x,x
COc1cccc(C=CC(=O)OCC(=O)NCC2CCCO2)c1 (stereo not drawn),x,x,x,0.69,x,x,x,x,x
O=S1(=O)Nc2c(ccc3cccnc23)-c2ccccc21,21,51*,51*,0.22*,9,x,45*,49*,46*
Cc1nn(-c2ccccc2)c(C)c1C(=O)OCC(O)=C(C#N)c1nc2ccccc2[nH]1,-1,x,x,0.67,x,1,x,x,x
NC(=S)NN=C1CCOc2ccc(F)cc21,x,x,x,0.65,x,x,x,x,x
COc1ccc(C=c2sc3nc(-c4ccccc4OC)nn3c2=O)c(OC)c1,x,x,x,0.63,x,x,x,x,x
CC(=NNC(=O)c1cccc([N+](=O)[O-])c1)c1cccc(NC(=O)C2CC2)c1,x,x,x,0.7,x,x,x,x,x
CNC(=S)N1N=C(c2ccc(C)cc2)CC1c1ccc(Cl)cc1 (stereo not drawn),3,-2,2,0.7,27,4,x,x,x
COc1ccc(-c2nc(C(N)=O)c3[nH]c(=O)n(-c4ccccc4OC)c3n2)c(OC)c1,3,18*,43*,0.77,2,-1,-2,-2,-4
Cc1ccc(OCC(=O)Nc2cc(C)on2)c([N+](=O)[O-])n1,1,15*,19*,0.69,2,6,42*,6.7*,26*
CC(NC(=O)Nc1nnc(C(F)(F)F)s1)N1C(=O)C2C3C=CC(C3)C2C1=O (stereo not drawn),-15,1,1,0.71,-1,2,x,x,x

# Screens: PubChem, several laboratories
